Compounds without any hit were thinned out: in the full panel of roughly 83,000, 20% have a hit.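 Values shown are percent growth following 48 h exposure of cells in 96-well plates to a single concentration of compound; below 10 was considered active.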 Values without a mark were called inactive. Activity calls are given as the source filed them.

Holding throughout (assay): NCI-60 one-dose screen, 48 h (100 = growth as untreated, 0 = no growth, -100 = all killed)
Holding throughout (conditions): 10 µM unless noted

The subject of experiment [1] is HCT-15 colon.
Experiment [2] deals with HT29 colon.
In experiment [3] the test system is SNB-75 CNS.
In experiment [4] the test system is SNB-19 CNS.
Experiment [5] concerns U251 CNS.
In experiment [6] the test system is SK-MEL-5 melanoma.
In experiment [7] the test system is UACC-62 melanoma.
Experiment [8] has as its system LOX IMVI melanoma.
The test system of experiment [9] is SK-MEL-28 melanoma.
The subject of experiment [10] is SK-MEL-2 melanoma.
Experiment [11] has as its system EKVX NSCLC.
Experiment [12] concerns SN12C renal.
Experiment [13] relates to UO-31 renal.
The subject of experiment [14] is TK-10 renal.
Experiment [15] concerns ACHN renal.
Experiment [16] has as its system CAKI-1 renal.
Experiment [17] deals with CCRF-CEM leukemia.
The test system of experiment [18] is MOLT-4 leukemia.
For experiment [19], the system named is PC-3 prostate.
Experiment [20] deals with A498 renal.

Turning to `Cc1cc2nc3c4cccc(O)c4n(CCN(C)C)c3nc2cc1C`, the growth in experiment [1] was 21.6%; in [2] it was 31.1%; in [3], 25.8%; in [4], 38.4%; in [5], 35.5%; in experiment [6], 39.3%. Further, the growth in experiment [7] is 49.5%; in [8] it was 8.06% (active); in experiment [9], 75.6%; in experiment [10] it was 54.2%; in experiment [11], 42.2%; in experiment [12], 29.6%. Besides, the growth in experiment [13] was 6.09% (active); in experiment [14], 72.8%; in experiment [15], 8.22% (active); in experiment [16] it was 13.2%; in [17], 27%; in experiment [18] it was 6.01% (active).

With `COc1ccc(CNCCN2C(=O)c3ccc4c5c(ccc(c35)C2=O)C(=O)N(CCNCc2ccc(OC)c(OC)c2OC)C4=O)c(OC)c1OC`, the growth is -51.2% (active) in [1]; -45.7% (active) in experiment [2]; -12.6% (active) in experiment [3]; -13.6% (active) in [4]; -46.1% (active) in experiment [5]; -93.9% (active) in [6]. In addition, the growth is -72.2% (active) in experiment [7]; -27.9% (active) in experiment [8]; -7.81% (active) in experiment [9]; -62.9% (active) in [10]; -28.3% (active) in experiment [11]; -77.3% (active) in experiment [12]. In addition, the growth in experiment [13] was -19.6% (active); in experiment [14] it was 30.3%; in [16] it was -12.3% (active); in experiment [17] it was -14.8% (active); in experiment [18], -35.2% (active).

Turning to `O=C(N/N=C/c1ccc(Oc2ccccc2)cc1)c1cnn2c1NC(c1ccccc1)C2` (stereo not given), the growth in [1] was 33.9%; in experiment [2], 65.8%; in [3], 76.8%; in [4] it was 61%; in [5], 48.1%; in experiment [6], 41.5%. The growth in experiment [7] was 6.85% (active); in [8], 57.2%; in [9], 56.2%; in experiment [10], 4.54% (active); in [11], 77.6%; in experiment [12], 71.8%. Further, the growth is 60.7% in experiment [13]; 66.8% in experiment [14]; 35.2% in experiment [15]; 33.6% in experiment [16]; 67.5% in experiment [17]; 75.1% in [18].

With `O=C(Nc1ccccc1)Nc1ccc2cc3ccc(NC(=O)Nc4ccccc4)cc3nc2c1`, the growth was 93.9% in experiment [1]; 4.81% (active) in [2]; -0.331% (active) in [3]; -27.5% (active) in [4]; -39.3% (active) in [5]; 83% in [6]. Moreover, the growth in [7] is 18.7%; in experiment [8] it was -52.8% (active); in experiment [9], -13.4% (active); in experiment [10], 55.5%; in experiment [11] it was 86.6%; in [12], -26.5% (active). Moreover, the growth in experiment [13] is 89.9%; in [14], 114%; in [15], 92%; in experiment [16] it was 80.3%; in [17] it was 0.957% (active); in experiment [18], -27.6% (active).

Turning to `O=C1/C=C/[C@@H](O)[C@@H]2C[C@@H](O)C[C@H]2/C=C/CCC[C@H](CCc2cccc3ccccc23)O1`, the growth is 7.46% (active) in experiment [1]; 3.87% (active) in experiment [2]; 33% in experiment [3]; 30.1% in experiment [4]; 23.8% in [5]; 20.6% in experiment [19]. For the same compound, the growth in experiment [6] is -95.9% (active); in [8] it was -55.9% (active); in [9] it was 2.17% (active); in experiment [11] it was 13.3%; in experiment [12], 5.88% (active); in [13] it was 4.61% (active). Further, the growth is -0.338% (active) in experiment [14]; 6.35% (active) in experiment [15]; -17.9% (active) in [16]; 7.69% (active) in experiment [17]; -36.2% (active) in experiment [18].

On to `O=C(NO)c1ccc(-n2nc(-c3ccccc3)c3ccccc32)cc1`, for which the growth in experiment [1] is 18.5%; in experiment [2] it was 41.7%; in experiment [3] it was 12.1%; in experiment [4] it was 47.4%; in experiment [5], 34.4%; in experiment [6], 57.6%. Further, the growth is 34.5% in experiment [7]; 24.8% in experiment [8]; 72.5% in experiment [9]; 90.9% in [10]; 42.3% in experiment [11]; 32.9% in [12]. Moreover, the growth in experiment [13] was 34.6%; in [14], 31.5%; in experiment [15] it was 26.9%; in experiment [16] it was 45.6%; in experiment [20], 58.8%; in [17], 12.9%. In addition, the growth in [18] is 26.9%.

Consider `COC(=O)C1=C(C(=O)ON)[C@@H]2C=C[C@@]1([C@@H](Cc1ccccc1)Nc1ccccc1)O2`, for which the growth in [1] is -47.6% (active); in [2], 57.7%; in [3], 108%; in experiment [4], 104%; in experiment [5], 92.2%; in experiment [6], 101%. Also, the growth in experiment [7] is 90%; in experiment [8], 77.7%; in experiment [9], 73.3%; in experiment [10], 94%; in experiment [11] it was 97.7%; in experiment [12] it was 81.5%. The growth in experiment [13] is 71.1%; in experiment [14] it was -23.4% (active); in experiment [16], 86%; in experiment [17], -13.5% (active); in experiment [18], 7.55% (active).

As to `CN1CCN(C(=O)[C@]23CCC(C)(C)C[C@H]2C2=CC[C@@H]4[C@@]5(C)C/C(=C/c6ccncc6)C(=O)C(C)(C)[C@@H]5CC[C@@]4(C)[C@]2(C)CC3)CC1`, the growth is 36.3% in experiment [1]; 5.24% (active) in experiment [2]; 85.2% in experiment [3]; 61.2% in [4]; 44.8% in experiment [5]; 19.5% in experiment [19]. The growth is 54.3% in [6]; 40.2% in experiment [8]; 74.7% in experiment [9]; 78.2% in experiment [10]; 80.2% in experiment [11]; 49.9% in [12]. The growth in experiment [13] was 37.3%; in experiment [15], 65.1%; in [16] it was 75.4%; in experiment [17], 19.7%; in experiment [18], 2.92% (active).

In the case of `COc1cc2c(-c3cc4c(cc3CNCCc3ccc5c(c3)OCO5)OCO4)cccc2c(OC)c1O`, the growth was 59.4% in experiment [1]; 92% in experiment [2]; 44.9% in experiment [3]; 87.4% in [4]; 75.1% in experiment [5]; 60.9% in experiment [19]. In addition, the growth in experiment [6] is 78.8%; in [8], 72.8%; in [9], 97.6%; in experiment [10], 92.9%; in experiment [11] it was 77.4%; in experiment [12], 78.8%. Further, the growth in experiment [13] is 45.5%; in [14], 102%; in experiment [17], 79.5%; in experiment [18], 56.5%.

Consider `CCCCOc1ccc(/C=N/Nc2cc(C)nc3ccc(Br)cc23)cc1`, for which the growth was -66% (active) in [1]; -19.4% (active) in experiment [2]; 107% in experiment [3]; 50.7% in experiment [4]; -53.5% (active) in experiment [5]; 53.3% in experiment [19]. For the same compound, the growth in experiment [6] is 84.3%; in experiment [8], -96.9% (active); in [9], 59.5%; in experiment [10] it was 106%; in experiment [11] it was 69.9%; in experiment [12], -78.4% (active). In addition, the growth in experiment [13] was -71.1% (active); in experiment [14], 76.2%; in experiment [15], 19.9%; in [16] it was 71.3%; in experiment [17], 2.46% (active); in experiment [18], -26% (active).

The values are drawn from PubChem BioAssay (NCI).
